The results in this text go back to PubChem BioAssay (NCI).

SMILES strings stand for the structures. Compounds without any hit were thinned out: in the full panel of roughly 79,000, 15% have a hit. Values without a mark were called inactive. Activity calls are given as the source filed them. No stated cut-off is given here; in the data, active means growth inhibition above about 70%; inactive means the rest.

This test is described as follows: NCI Yeast Anticancer Drug Screen. Data for the cln2 rad14 strain (AID 165).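 Further: 0% = growth equal to vehicle treated cultures.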 The following applies: S. cerevisiae cln2 rad14 strain, at 50.0 µM, stronger effect = higher value. On the procedure: Growth inhibition of yeast strains with defined genetic alterations is measured as a screen for potential anti-cancer activity. Selected strains with alterations in DNA damage repair or cell cycle control were exposed to compounds and growth inhibition was measured relative to vehicle treated controls. The strain used in this assay is cln2 rad14
On to `CC(=O)OCCC(C)CCC=C(C)C` (stereo not given), for which the growth inhibition is -18.1%.

Take `Nc1ccc(N=Nc2ccc(S(=O)(=O)O)cc2)c2ccccc12`: the growth inhibition is -25.9%.

As to `Cc1cccc(CO)c1`, the growth inhibition was -57%.

For the compound `Nc1nc(OCc2ccccc2)c2[nH]cnc2n1`, the growth inhibition was -29.2%.

On to `Cc1ccc(/C(C#N)=C/c2ccc3c(c2)OCO3)cc1`, for which the growth inhibition is -14.3%.

On to `CC(C)(C)n1nc(C2CC2)c(Br)c1NC(=O)c1ccccc1F`, for which the growth inhibition is 3.25%.

In the case of `CCCCC(CC)COC(C)=O` (stereo not given), the growth inhibition is 5.2%.

Regarding `CCCC(=O)c1cc(C)ccc1OC`, the growth inhibition is -22.6%.

For `COC(=O)Nc1nc2ccc(C(=O)c3ccc(F)cc3)cc2[nH]1`, the growth inhibition was -26.4%.

`CCOC(=O)C(C#N)Cc1ccccc1` (stereo not given): the growth inhibition was -14.2%.

Take `CO[C@H]1C[C@@H]2CC[C@@H](C)[C@@](O)(O2)C(=O)C(=O)N2CCCC[C@H]2C(=O)O[C@H]([C@H](C)C[C@@H]2CC[C@@H](O)[C@H](OC)C2)CC(=O)[C@H](C)C=C(C)[C@@H](O)[C@@H](OC)C(=O)[C@H](C)C[C@H](C)/C=C/C=C/C=C1C`: the growth inhibition is 85.2% (active).

Regarding `CC1CC(O)CC(C)(C)C1` (stereo not given), the growth inhibition is -25.4%.

In the case of `O/N=C/c1ccc(O)cc1O`, the growth inhibition is -29.9%.

As to `COC(=O)C(O)c1ccccc1` (stereo not given), the growth inhibition is 23.7%.

Regarding `Cc1ccc(C(=O)N/N=C/c2ccc3c(c2)OCO3)cc1`, the growth inhibition is 10.8%.

Regarding `Cc1c(O)cccc1O`, the growth inhibition is 7.1%.

Consider `CC1(O)OC(COc2ccc(Cl)cc2)COC1O` (stereo not given), for which the growth inhibition is 8.55%.

Turning to `O=C(NC1CCCCC1)OCc1c(COC(=O)NC2CCCCC2)c(-c2ccc(Cl)c(Cl)c2)n2c1CCC2`, the growth inhibition is 43.3%.

In the case of `CCCCCCCCO`, the growth inhibition was 5.5%.

Consider `CCOC(=O)C1=C(C)NC(=O)NC1c1cccs1` (stereo not given), for which the growth inhibition is 5.5%.

For the compound `CCc1ccc(/C(C#N)=C/C=C/c2ccccc2)cc1`, the growth inhibition is -2.9%.

In the case of `c1ccc(/C(=N\N=C(/c2ccccc2)c2cccs2)c2cccs2)cc1`, the growth inhibition was -2.8%.

As to `N#Cc1ccc(NC(=O)Nc2cccc(C#N)c2)cc1`, the growth inhibition is -15.1%.

As for `O=C(Cc1ccccc1)Cc1ccccc1`, the growth inhibition is -3.3%.

Take `O=[N+]([O-])c1ccc(N=Nc2ccccc2)cc1`: the growth inhibition is 21.2%.

On to `O=c1cc(-c2ccccc2)nc2cc(-c3ccco3)[nH]n12`, for which the growth inhibition was 7.9%.

As for `CCC(C#N)(CC)c1ccccc1`, the growth inhibition is 12.7%.

In the case of `Cc1cc(/C=C/c2ccc3cc(N(C)C)ccc3[n+]2C)c(C)n1-c1ccccc1`, the growth inhibition is 93.2% (active).

As to `Cc1nc2ccccc2c(C(=O)O)c1O`, the growth inhibition was 6.65%.

In the case of `O=C(O)CCC(=O)OC(C1CO1)C(OC(=O)CCC(=O)O)C1CO1` (stereo not given), the growth inhibition is 3.3%.

As to `O=C(NN=C1CCCCC1)C(=O)NN=C1CCCCC1`, the growth inhibition was -20.7%.

In the case of `CCc1nn(Cc2ccccc2)c2nc(C)c(CCc3ccccc3)c(Cl)c12`, the growth inhibition is 2.6%.

On to `CCCCCCCCCCCCCC(=O)Oc1ccc[nH]c1=O`, for which the growth inhibition was 11%.

Turning to `C1CNC(C2=NCCN2)=N1`, the growth inhibition was -26.1%.

`CN(C)C(C)(C)CC(C)(C)C`: the growth inhibition is 4.85%.

On to `O=S(=O)(Cc1ccccc1)c1ccccc1`, for which the growth inhibition is -0.8%.

`CC(=O)CC(=O)N(C)C`: the growth inhibition is -13.9%.

As for `COc1cc2cc(c1Cl)N(C)C(=O)C[C@H](OC(=O)[C@H](C)N(C)C(C)=O)[C@]1(C)O[C@H]1[C@H](C)[C@@H]1C[C@@](O)(NC(=O)O1)[C@H](OC)C=C/C=C(\C)C2`, the growth inhibition is 14.1%.

`Cc1cc(Cc2cc(C)c(N)cc2N)c(N)cc1N`: the growth inhibition was 15.2%.

For the compound `CCCCCCCCCCC1CO1` (stereo not given), the growth inhibition was -23.1%.
